Bioassay records (PubChem BioAssay)
aSyn UTR act = Activators via SNCA 5'UTR binding, MLPCN; alpha-synuclein 5'UTR reporter, activators screen; activity score, % (tested at 7.5 µM), hits read low; 7.1% of 300,000 active; AID 1814; in the data active = activity score below about -60%
Numbers stand for hits; i = inactive. The list is a sample of the results.

SMILES	aSyn UTR act
C/C(=N/Nc1ccccc1C(=O)O)c1cccs1	-88.7
N#CC(=C1CCCC1)c1nc(-c2cc3ccccc3oc2=O)cs1	-231.7
Cc1ccc(/C(N)=N/OC(=O)CCC2CCCC2)cc1	-85.2
CC(=O)Nc1cccc(-c2nc3ccccc3s2)c1	-133
CN(C)c1ccc(/C=C(\C#N)C(=O)NCc2ccco2)cc1	-102
Cc1ccc(C2=[N+]([O-])C3(CCCCC3=O)N(O)C2(C)C)cc1 (configuration not stated)	i
CC(C)C(=O)Nc1ccc(C(=O)Nc2nnc(C(C)C)s2)cc1	-107
COc1ccc(C(=O)N=c2sc3c(C)ccc(OC)c3n2C)cc1	-115
COc1ccc2nc(Nc3nc(C)c(C(C)=O)s3)sc2c1	-186
CCCCN1C(=O)/C(=C/C=C2/CC(C)(C)CN2C)SC1=S	-134
CN1c2ccccc2Oc2nnc(N3CCN(Cc4ccccc4)CC3)cc21	-97
COc1ccc(Nc2oc(-c3ccc(Cl)cc3)nc2C#N)cc1	-77.5
Cc1ccccc1-c1nc(-c2ccc(NC(=O)c3ccc(Br)o3)cc2)no1	-199.1
CC(=O)C1=C(C)OC(N)=C(C#N)C1c1cc([N+](=O)[O-])ccc1Cl (configuration not stated)	-69.0
CCOc1ccccc1NC(=S)/C(=C(\[O-])c1ccc2c(c1)OCCO2)[n+]1ccc(CC)cc1	-64
CCOC(=O)C1(C)C=C(Nc2cccc(OC)c2)C(=O)N1c1ccccc1 (configuration not stated)	-79
O=C(N/N=C/c1ccc(Cl)cc1)C1CC12CCC2 (configuration not stated)	-109.8
CC(CC(=O)Nc1ccc2c(c1)OCO2)c1ccccc1 (configuration not stated)	-92
c1ccc2oc(SCc3cn4ccccc4n3)nc2c1	-111
N#CCOc1ccccc1/C=C/c1nc2ccccc2c(=O)[nH]1	-115.2
O=C(NCc1ccco1)C(=O)NCc1ccccc1Cl	-70.6
Cc1nc2ccc(NC(=O)c3ccc(Cl)s3)cc2s1	-238.0
O=C(Nc1ccccn1)C(=O)Nc1ccccn1	-95
Cc1cc(C(=O)NC2CCCCC2)c(C)n1-c1ccc(F)cc1	-174.2
CC1CCCCN1S(=O)(=O)c1ccc(C(=O)N(CCCN(C)C)c2nc3ccc(Br)cc3s2)cc1 (configuration not stated)	i
SMILES	aSyn UTR act
CC1(C)CC(NC(=O)c2cc(COc3cccc(C(F)(F)F)c3)on2)CCO1 (configuration not stated)	-93
O=C1NCCN/C1=C\C(=O)c1ccc(F)cc1	-81
CC(C)(C)c1ccc(OCc2cnc(Cl)s2)cc1	-105
Cc1[nH][nH]c(=O)c1C(c1c(C)[nH][nH]c1=O)c1cn(Cc2ccc(Cl)c(Cl)c2)c2ccccc12	i
COc1ccc2cc(CCNC(=O)c3cccs3)c(=O)[nH]c2c1	-137.6
O=Cc1c(NCc2ccco2)nc2ccccn2c1=O	-89
Cc1oc2c(c1C(=O)N1CCC(C)CC1)C(=O)c1ccccc1C2=O	i
Cc1ccc(S(=O)(=O)Nc2cccc(-c3ccc(N4CCCCCC4)nn3)c2)cc1C	-117.3
CC(C)(C)c1csc(NC(=O)c2ccccc2O)n1	-141
Cc1cccc(NC(=O)c2n[nH]c([N+](=O)[O-])c2Br)c1C	-62
Cc1cc(Cl)ccc1OCC(=O)N1C(C)CCCC1C (configuration not stated)	-62
COC(=O)c1ccccc1OCCCOc1ccc(C=O)cc1OC	-107
CCOC(=O)C1(Cc2ccccc2Cl)CCN(C(=O)CCn2ccnc2C)CC1	-81
O=C(N/N=C/c1c[nH]c2ccccc12)c1ccc(Cl)cc1	-77
Cc1nn(-c2ccccc2)c2sc(C(=O)N3CCOCC3)cc12	-87
CCCOC1CCCN(C(=O)c2cc(COc3c(F)cccc3F)on2)C1 (configuration not stated)	-136
Cc1nn(-c2nc3ccccc3[nH]2)c(N)c1-c1ccccc1	-182.6
Cc1ccc(-c2nc3ccccc3s2)cc1NC(=S)NC(=O)c1ccccc1	-115.8
CCCCOC(=O)Nc1ccc(C)c(Cl)c1	-164
O=C1OC(c2ccccc2)=C/C1=C\N1CCOCC1	-66.9
O=C(N/N=C/C(Br)=C/c1ccccc1)c1ccccc1[N+](=O)[O-]	-76
Clc1cccc(CSc2ccc(-c3ccco3)nn2)c1	-84
COc1cc(C(=O)Nc2ccc3c(c2)OCCO3)ccc1OC(C)C	-163
CCOC(=O)C1=C(N)n2c(s/c(=C\c3ccco3)c2=O)=C(C(=O)OCC)C1c1ccco1 (configuration not stated)	-78
CN=C1S/C(=C\c2ccc(SC)cc2)C(=O)N1C	-98.3
SMILES	aSyn UTR act
Cc1cccc(N2CCN(C(=O)CNC(=O)c3ccccc3)CC2)c1C	-81
O=C(NC1CCCCCC1)C(=S)NCc1ccccc1	-86
CC(C)(C)c1ccc(-c2nnc(N)s2)cc1	-65.0
Cc1ccc(C(=O)NCCc2cccs2)cc1	i
Cc1ccn2cc(-c3ccc(NC(=O)c4ccco4)cc3)nc2c1	-95
Cc1cccc(NC(=O)c2ccc(NCCO)c([N+](=O)[O-])c2)n1	-95
O=C(CSc1nnc(-c2ccccc2Cl)o1)N1CCCC1	-68.4
CCOC(=O)c1c(C)[nH]c(C=Nc2ccc(OC)cc2)c1O	-95.5
COCCNc1c(-c2cc3ccc(C)c(C)c3[nH]c2=O)nc2ccccn12	-153
COc1ccc(C2=NNC(c3cc(Cl)cc4c3OCOC4)C2)c(O)c1 (configuration not stated)	-73.2
Cc1ccc(NC(=O)c2sc(N)nc2C)cc1	-185
CCOC(=O)c1sc(=NC(=O)CCSc2ccccc2)n(C)c1C	-146
O=C(Nc1ccc(Cl)cc1)C1=Cc2ccccc2OC1	-150
COc1ccc(C(=O)COc2ccc(F)cc2)c(O)c1	-119
O=C1c2ccccc2C(=O)c2[nH]c(=O)[nH]c21	i
O=C(/C=C/c1ccco1)Nc1ccc(N2CCCC2)cc1	-207
O=C(O)c1ccc2c(=O)n3c(nc2c1)/C(=C/c1ccc(F)cc1)CC3	-73
COc1ccc(CC(=O)Nc2ccc(-c3cn4ccccc4n3)cc2)cc1OC	-86
C/C(=N/NC(=O)c1cccs1)c1cccs1	-81.7
CN1C(=O)CSc2ccc(NC(=O)Nc3ccccn3)cc21	-115.6
N#CC1=C(N)OC2=C(CCc3ccccc32)C1c1ccccc1 (configuration not stated)	i
CCOC(=O)c1csc(NC(=O)C2CCCCC2)n1	-103.0
CC1CCC(NC(=O)C2CCN(c3c4c(nc5ncnn35)CCC4)CC2)CC1 (configuration not stated)	-65
COCCN(Cc1ccccc1)C(=S)Nc1ccc(Cl)cc1	i
COc1ccc2nc(NC(=O)c3cc(C)oc3C)sc2c1	-140
SMILES	aSyn UTR act
O=[N+]([O-])c1cccc(-c2cnc3ccccc3n2)c1	-93.3
COc1ccc(NS(=O)(=O)c2ccc(N3CCCC3)c(NC(=S)Nc3cccc(C)c3C)c2)cc1	-132.5
CCOc1ccc(N/C=C/C(=O)c2ccccc2)c([N+](=O)[O-])c1	i
O=C(Cc1ccccc1F)Nc1nc(-c2ccc(F)c(F)c2)cs1	-85.1
CCCCN1C(=O)Cc2c1nc(N)c1c(N)nc(N(CCC)CCC)c(C#N)c21	i
COc1cc(OC)c(OC)cc1CN1CCCC(C(=O)c2ccccc2SC)C1 (configuration not stated)	i
COCCn1ccc2c(OCC(=O)Nc3cc(OC)ccc3OC)cccc2c1=O	-62
COCCN1Cc2cccc(C(=O)Nc3cccc(-c4nc5ccccc5[nH]4)c3)c2C1=O	-79.6
Cc1ccc(N2C(=O)Nc3cc(Cl)c(Cl)cc3N2O)cc1Cl	-99
O=C(CC(SCc1ccco1)c1ccc(O)cc1)c1cccs1 (configuration not stated)	-167.9
CC(C)c1ccc2[nH]c(O)c(N=NC(=O)c3ccc(CSc4nncn4C)cc3)c2c1	-71.8
COc1cc2c(cc1OC)C(C)N(C(=O)c1cc(Cl)nc(Cl)c1)CC2 (configuration not stated)	-105
C(=N\Nc1nc(-c2ccccc2)cs1)/c1cccnc1	-339
